# From PubChem
# AGP1-GFP MLPCN: yeast TOR pathway AGP1-GFP modulation. 0.02% of 320,000 active. GFP response vs DMSO, % at 10 µM. S. cerevisiae AGP1-GFP multiplex flow cytometry, 3 h; GFP as percent of DMSO wells;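 active = GFP response relative to DMSO above a set limit, near screen average plus 3 SD, cut at about 150% in these data; inconclusive = fewer than 70 cells counted for the yeast strain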;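 note: median GFP channel fluorescence of the gated AGP1 strain per well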
# LAP4 TOR yeast: modulators of TOR pathway LAP4-GFP in S. cerevisiae; S. cerevisiae LAP4-GFP multiplex, flow cytometry GFP, 3 h; median GFP as percent of DMSO wells; GFP response vs DMSO, % at 10 µM; 0.34% of 320,000 active; AID 2023;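 active = GFP response vs DMSO above a set limit, about the screen mean plus 3 SD, cut at about 150% in these data; inconclusive = under 70 cell events counted for the yeast strain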
# RPL19A TOR yeast: modulators of TOR pathway RPL19A-GFP in S. cerevisiae | S. cerevisiae RPL19A-GFP strain, flow cytometry, 3 h; active compounds read low | percent response vs DMSO, % at 10 µM | 0.3% of 330,000 active;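 active = percent response vs DMSO below 50%; inconclusive = fewer than 70 events counted for the yeast strain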;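 note: median channel GFP fluorescence of the barcoded RPL19A-GFP strain; ratio of sample median GFP to plate DMSO average so 100% = DMSO; lower means less RPL19A-GFP as with rapamycin TOR inhibition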
# CIT2-GFP yeast: alters CIT2-GFP fluorescence in TOR pathway yeast screen; S. cerevisiae CIT2-GFP strain, flow cytometry, 3 h; 100 means same as DMSO wells; GFP response vs DMSO, % at 10 µM; 0.065% of 320,000 active; AID 2029;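 active = GFP response relative to DMSO above a set limit, near the screen mean plus 3 SD, cut at about 150% in these data; inconclusive = Fewer than 70 cells measured for a yeast strain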;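 note: ratio of well median GFP fluorescence to mean of DMSO wells on the plate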
# MEP2 TOR yeast: alters MEP2-GFP fluorescence in TOR pathway yeast screen. 0.51% of 330,000 active. GFP response vs DMSO, % at 10 µM. S. cerevisiae MEP2-GFP strain, flow cytometry GFP, 3 h; 100% = DMSO control level;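 active = GFP response versus DMSO above a set limit, roughly screen mean plus 3 SD, cut at about 180% in these data; inconclusive = fewer than 70 cells counted for a yeast strain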;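 note: median GFP fluorescence of the barcode-gated MEP2-GFP cells per well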
# Starred values were filed as active, the others as inactive; ? = inconclusive; nt = no result given; [ ] = dose if it differs, or a comment. A selection: hits, their analogues and other compounds. The true share with any hit is near 0.93%.
SMILES,AGP1-GFP MLPCN,LAP4 TOR yeast,RPL19A TOR yeast,CIT2-GFP yeast,MEP2 TOR yeast
CCCCN1C(=O)/C(=C2/Sc3ccccc3N2C)S/C1=N\c1ncn[nH]1,103,101,105,106,112
O=[N+]([O-])c1cccnc1S(=O)(=O)c1ccccc1,104,128,98,102,96
CS/C(=N\S(=O)(=O)c1ccc(Cl)cc1)c1ccccc1,91,100,97,91,97
NNc1nc2c(-c3cccc(C(F)(F)F)c3)nnn2c2ccccc12,21,122,48*[may fluoresce violet],?,400*[may fluoresce violet]
CN(C)C1(CNC(=O)C2CCN(S(=O)(=O)c3ccccc3C(F)(F)F)CC2)CCCCC1,102,80,107,114,100
Cc1cc(OCC(=O)Nc2ccc(S(=O)(=O)N3CCN(C)CC3)cc2)ccc1Br,115,157*,106,105,110
CCN(C(=O)c1cc2c(=O)n3cccc(C)c3nc2s1)C1CCCCC1,?,76,54,?,190*[may fluoresce violet]
COc1ccc(C2=NN(c3ccccc3)C(c3ccc(OC)c(OC)c3)C2)cc1 (centres undefined),16,87,77,?,183*[may fluoresce violet]
Cc1cccn2c(=O)c3cc(C(=O)NC4CCCC4)c(=N)n(CCCN4CCOCC4)c3nc12,21,90,58,?,317*[may fluoresce violet]
CN(C(=O)COC(=O)CN1C(=O)C2CC=CCC2C1=O)c1ccccc1 (centres undefined),111,105,103,109,108
O=C(NNC(=O)c1cccs1)c1ccc(Cl)c(Cl)c1,99,92,103,103,105
CC(C)n1c(=S)[nH]c2c1c(=O)[nH]c(=O)n2C,34,90,nt,116,267*
Cn1c(CSc2nc3ccccc3s2)nnc1SCC(=O)NCc1cccnc1,?,119,42*[may fluoresce violet],?,588*[may fluoresce violet]
CC(NC(=O)CN(C)S(=O)(=O)c1ccc(Br)s1)c1ccccc1 (centres undefined),14,80,57,?,257*[may fluoresce violet]
COC(=O)c1ccccc1C(=O)N1CCOCCN(C(=O)c2ccccc2C(=O)OC)CCOCC1,?,68,31*[may fluoresce violet],?,188*[may fluoresce violet]
Cc1ccc2cc3cc(C(=O)NC4CC4)oc3nc2c1,81,108,83,78,107
CCc1ccccc1OCc1nnc(N)s1,105,183*,79,84,106
O=C(Nc1nncs1)C12CC3CC(CC(Cl)(C3)C1)C2,92,86,99,94,101
CC(=O)c1cc2c(cc1NS(=O)(=O)c1ccccc1Br)OCO2,23,99,59,?,608*[may fluoresce violet]
Cc1cc(=O)oc2cc(OCC(=O)OC(C)C(=O)NC3CCCC3)ccc12 (centres undefined),100,100,98,97,100
COc1ccc(N=c2oc3cc(O)ccc3cc2C(=O)NCC2CCCO2)c(OC)c1 (centres undefined),?,82,43*[may fluoresce violet],?,348*[may fluoresce violet]
O=C1c2cccc3c([N+](=O)[O-])ccc(c23)C(=O)N1c1ccc(Cl)cn1,54,249*[may fluoresce violet],118,?,349*[may fluoresce violet]
CCOC(=O)C1=C(C)N=C2SC(C(=O)OC)=CC(=O)N2C1c1ccc(F)cc1 (centres undefined),77,190*,92,62,85
CN(C)c1ccc(NC(=O)Nc2ccc3c(c2)nnn3C)cc1,97,88,105,107,99
CC1=CC(=O)c2ccccc2C1=O,87,99,100,88,94
CC1NC(=O)N(C)C2NC(=O)N(C)C(c3ccccc3)C12 (centres undefined),?,91,46*[may fluoresce violet],?,363*[may fluoresce violet]
NC(=O)CSc1oc(-c2ccco2)nc1S(=O)(=O)c1ccccc1,102,96,108,101,93
Cc1cccc(NC(=O)CC2SC(=O)N(c3ccccc3)C2=O)c1 (centres undefined),87,165*,94,87,101
Cc1cccn2c(=O)c3cc(C(=O)NCc4ccc(F)cc4)c(=N)n(CC4CCCO4)c3nc12 (centres undefined),82,99,99,92,101
COc1ccc(/C=C/C(=O)c2ccccc2)cc1Cn1nnc2ccccc21,96,109,105,89,105
